Source: PubChem (several laboratories)
V-ATPase pHluor – regulators of yeast V-ATPase proton transport. S. cerevisiae, pHLuorin cytosolic pH fluorescence. response, % at 10 µM. actives 0.37% (n = 350,000); in the data active = response mostly above about 7.3%, no sharp cut-off; inactive = mostly below about 5.4%; also: actives read high
tim23-1 inh – inhibits growth of tim23-1 mutant yeast; S. cerevisiae tim23-1 growth, BacTiter-Glo luminescence, 24 h; inhibition, % at 20 µM; actives 1.3% (n = 330,000);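 active = growth inhibition of the mutant yeast at or above 50%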;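 also: temperature-sensitive mutant grown at 25 °C; plate controls were DMSO-treated mutant yeast for no effect and medium wells lacking yeast for full effect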
NLRP3 yeast inh – inhibitors of NALP3 inflammasome in yeast. Yeast reconstituted NLRP3/ASC/caspase-1, beta-gal luminescence, 24 h. inhibition, % at 10 µM. actives 0.39% (n = 330,000);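 active = inhibition of 50% or more; inactive = inhibition below 50%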;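 also: plate controls were induced DMSO wells for no effect and uninduced yeast grown without galactose for full effect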
TIM10 inh – TIM10 yeast growth inhibition; AID 463195; S. cerevisiae TIM10 strain growth, BacTiter-Glo luminescence, 24 h; actives 1.4% (n = 330,000); inhibition, % at 10 µM;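 active = inhibition of 40% or more at the single tested concentration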;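 also: wild-type TIM10 isogenic control strain grown at permissive 25 °C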
tim10-1 inh – growth inhibitors of tim10-1 mutant yeast | actives 2.2% (n = 330,000) | inhibition, % at 20 µM | S. cerevisiae tim10-1 ts strain growth, BacTiter-Glo, 24 h;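 active = inhibition of at least 40%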;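 also: mutant grown at 25 °C; 0% = DMSO wells with yeast and 100% = wells holding no yeast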
NALP1 inh – inhibitors of NALP1 inflammasome in yeast. S. cerevisiae NALP1/ASC/caspase-1 growth, X-gal OD620, 72 h. inhibition, % at 10 µM. actives 0.61% (n = 280,000); in the data active = inhibition mostly above about 24%, no sharp cut-off; inactive = mostly below about 32%
V-ATPase pH SP – modulates yeast V-ATPase proton transport. S. cerevisiae pHLuorin cytosolic pH. actives 2% (n = 980). response, % at 10 µM. shares compounds with V-ATPase pHluor. AID 602197; in the data active = response above about 24%;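 also: plate controls were vehicle wells for no effect and positive control wells for full effect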
Active calls of the source: *; x = no result shown. The list is not random: actives were taken first. Their share in the collection is about 4.2%.

SMILES	V-ATPase pHluor	tim23-1 inh	NLRP3 yeast inh	TIM10 inh	tim10-1 inh	NALP1 inh	V-ATPase pH SP
CCCNC(=S)N1CCN(C)CC1	8.2*	0.9	4.1	-15.8	5.0	19.8	-4.8
COc1ccc(-c2nn(C)c(=O)c3ccccc23)cc1NC(=O)Cn1nc(C)c2ccccc2c1=O	9.9*	13.8	6.5	7.2	9.2	-7.0	-0.5
C(=N\N1CCOCC1)/c1nc(-c2ccccc2)n2ccccc12	-1.5	10.3	-7.8	23.0	13.2	-2.2	x
O=C(NCC1(c2ccccc2)CCOCC1)c1cccs1	0.8	3.4	0.1	9.1	14.1	-16.0	x
CCCNC(=O)CCCN1C(=O)c2ccccc2Sc2ncccc21	9.0*	6.1	-8.8	-9.0	23.2	13.3	4.8
Cc1[nH]c(-c2ccc(F)cc2)cc1C(=O)N1CCN(c2ccccc2)CC1	-0.7	40.6	10.2	25.2	37.4	0.5	x
CC1CCc2c(sc3ncn(Cc4ccc(C(=O)O)cc4)c(=O)c23)C1 (stereo not drawn)	6.6*	14.6	-2.4	0.7	16.2	6.8	2.9
Cc1csc(NC(=O)CSc2nncn2C)n1	12.9*	-9.4	8.8	-5.1	-1.7	9.5	-2.4
Cc1c(Br)c([N+](=O)[O-])nn1CC(=O)NCCc1c[nH]c2ccccc12	-1.7	-18.1	-3.7	4.0	-1.8	2.8	x
C1=C(c2ccccc2)Nc2ncnn2C1c1ccccc1 (stereo not drawn)	0.6	15.7	24.4	12.8	10.4	x	x
COc1ccc(CCN2C(=O)CSC2c2ccc(F)cc2)cc1 (stereo not drawn)	-1.7	19.9	14.5	-7.7	-1.5	27.4	x
O=C(N/N=C/c1c(Cl)cccc1Cl)c1cccc(F)c1	1.6	12.6	21.6	1.7	12.8	5.8	x
O=C(Nc1ccc(Cl)c(Cl)c1)c1ccc(Cl)c(Cl)c1	-1.6	6.7	21.6	15.5	-28.9	13.6	x
CC(C)(C)NC(=O)c1cc2c(ccc3ccccc32)oc1=O	8.9*	-34.8	10.8	-1.5	-10.7	13.0	-9.0
COC(=O)c1ccc(CNC(=O)COC(=O)CCC(=O)c2ccc(F)cc2)cc1	0.0	-3.4	7.3	1.9	3.4	x	x
CC(C)[C@H](NC(=O)N1c2ccccc2NC(=O)[C@@H]1C(C)C)C(=O)N1CCC[C@H]1C(=O)O	2.5	-10.3	14.3	-7.7	-14.7	10.7	x
CC(C)(C)C(CN1CCCC1)OC(=O)c1ccccc1 (stereo not drawn)	0.1	3.2	15.1	1.7	3.4	16.0	x
CC(C)(C)C(=O)Nc1ccc(S(=O)(=O)N2CCCC2)cc1	8.5*	17.1	11.1	0.8	10.9	-2.5	0.2
CC(=O)c1cnc(Oc2cc(Cl)ccc2Cl)nc1C	5.1	2.4	-0.7	-0.5	4.0	-3.5	x
CC1CC(C)CN(C(=O)CN2C(=O)NC3(CCCCCC3)C2=O)C1 (stereo not drawn)	11.9*	9.2	5.7	-11.3	5.9	x	2.6
NS(=O)(=O)c1ccc(NC(=O)CCC2CCCCC2)cc1	-2.2	17.8	0.3	20.7	16.0	7.3	x
O=S(=O)(c1ccc(Cl)nc1)N1CCc2ccccc21	11.8*	9.0	12.1	-8.6	6.5	-8.1	1.0
CCOc1ccc(-c2nnc(SCC(=O)NC3CC3)o2)cc1	10.0*	19.2	18.5	-2.7	5.2	x	-1.5
N#C/C(C(N)=O)=C1/CCc2ccccc2N1	12.8*	21.8	21.1	12.5	10.9	26.9	3.5
COc1ccc(Nc2nnc(C)c(=O)[nH]2)c(OC)c1	11.5*	-2.0	15.8	4.9	-13.4	x	-0.6
SMILES	V-ATPase pHluor	tim23-1 inh	NLRP3 yeast inh	TIM10 inh	tim10-1 inh	NALP1 inh	V-ATPase pH SP
CCOC(=O)c1c(-c2ccc(C)o2)csc1NC(=O)CSc1nnc(C)s1	9.2*	27.5	24.8	-11.6	4.3	1.8	-1.4
CC(C(=O)C12CC3CC(CC(C3)C1)C2)N1CCOCC1 (stereo not drawn)	-5.7	15.5	9.3	2.4	10.7	20.8	x
CCOC(=S)SCC(=O)N1CCc2cc(OC)c(OC)cc2C1C1C(=O)CC(C)(C)CC1=O (stereo not drawn)	20.3*	7.0	-15.6	9.6	18.3	30.3	-2.5
COC(C(=O)Nc1c(F)cccc1F)c1ccccc1 (stereo not drawn)	10.3*	9.9	9.1	5.3	7.9	-17.0	-6.7
Cc1cccc(N2CCN(C(=O)c3cc(=O)[nH]c4ccccc34)CC2)c1C	14.1*	6.1	27.5	15.6	11.1	13.2	2.1
COC(=O)CSc1nnc2n(-c3ccc(OC)cc3)c(=O)c3c4c(sc3n12)CCCCC4	-3.2	2.4	1.8	19.2	21.1	-7.2	x
CSc1nc2cc(S(=O)(=O)N3CCOCC3)ccc2s1	18.7*	6.8	42.1	-1.4	2.0	21.0	-0.3
O=C(N/N=C/c1cccc([N+](=O)[O-])c1)c1ccc(CN2CCOCC2)cc1	13.8*	16.2	21.5	8.0	22.1	9.1	-5.9
O=C(Cc1ccc(F)cc1)NCCS(=O)(=O)N1CCN(c2cccc(Cl)c2)CC1	-3.7	3.0	10.2	11.1	7.2	x	x
CC(C)CN(C(=O)COC(=O)CSc1ccccc1)c1c(N)n(Cc2ccccc2)c(=O)[nH]c1=O	-0.1	5.3	13.9	7.4	12.0	x	x
O=C(CN1C(=O)NC2(CCCC2)C1=O)NCCc1ccc(F)cc1	11.0*	8.5	6.1	-6.0	9.2	x	1.4
O=C(/C=C/c1ccccc1)NCCS(=O)(=O)N1CCN(c2ccc(F)cc2)CC1	-1.6	-1.9	6.6	2.7	6.0	x	x
O=C(CCCN1Cc2ccccc2C1)c1ccc(F)cc1	3.4	7.2	11.6	9.8	7.0	18.5	-7.8
O=C(O)c1ccc(/C=N/N2CCN(C3c4ccccc4-c4ccccc43)CC2)cc1	19.5*	23.3	33.5	-23.5	-16.3	x	46.3*
NS(=O)(=O)c1ccc(CCNC(=O)c2ccco2)cc1	11.0*	16.3	-4.1	-2.6	12.6	21.5	-0.8
Cc1cccc(NC(=O)CN2CCN(C(=O)c3cnn(Cc4ccccc4)c3)CC2)c1C	-0.8	-13.5	-2.3	3.5	-5.6	x	x
CC(=O)c1ccc(NS(=O)(=O)c2ccc(-c3cnc(C4CC4)o3)cc2)cc1	-1.4	19.6	-0.1	6.0	10.7	-12.3	x
Cc1ccc(CCNS(=O)(=O)c2cc3c(cc2C)n(C)c(=O)c(=O)n3C)cc1	10.1*	14.9	-9.8	-10.1	4.3	12.4	1.9
